# Source: the supplement of paper PMC10338343
# ± gives the standard deviation.
# Experiments:
# [1] = tested on: MILI (PIWIL2) piRISC loaded with L1MC piRNA (26 nt); assay: pre-steady-state target cleavage rate (min^-1); guide: L1MC piRNA 5'p-UAACUAAAUACUAUGCAAGCUGUAGG; higher = faster piRNA-guided slicing of the target; conditions: auxiliary factor: 500 nM mouse GTSF1
# How it was run: (§1)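 Active affinity-purified piRISC (1 nM) loaded with one synthetic guide was mixed with a transcribed, DNA-blocked target RNA library (0.1 nM), with or without 500 nM GTSF1 partner protein, in HEPES–potassium acetate buffer at 33 °C for 0–8 or 0–960 min. Uncleaved targets were sequenced, normalised to depth and to weakly complementary targets, and pooled across three trials, with k3 capped at 0.0001 min^-1. The pre-steady-state cleavage rate was determined with a burst-and-steady-state fit.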
# [2] = tested on: EfPiwi piRISC loaded with L1MC piRNA (26 nt); assay: pre-steady-state target cleavage rate (min^-1); auxiliary factor: 500 nM Ephydatia muelleri Gtsf1; guide: L1MC piRNA 5'p-UAACUAAAUACUAUGCAAGCUGUAGG; MIWI and MILI are mouse PIWI proteins and EfPiwi is from a freshwater sponge; tags in brackets are library labels; higher = faster piRNA-guided slicing of the target
# How it was run: as §1
sequence,measurement,setting,value
UCCUCCUACAGCUUGGAUAGUAUUUAGAAA,pre-steady-state target cleavage rate,[1],0.0815 ± 0.017
same,pre-steady-state target cleavage rate,[2],0.00325 ± 0.0015
UCCUGGAUGAGCUAGCAUAGAAUUUAGUUA,pre-steady-state target cleavage rate,[1],0.0337 ± 0.011
same,pre-steady-state target cleavage rate,[2],0.00286 ± 0.0026
UCCUCGAACAGCUUGCAUAGUAUUUAGAAA,pre-steady-state target cleavage rate,[1],0.137 ± 0.019
same,pre-steady-state target cleavage rate,[2],0.00534 ± 0.0018
UCCUGGAUGAGGAUGCAUAGUAUUUAGAAA,pre-steady-state target cleavage rate,[1],0.0101 ± 0.0046
same,pre-steady-state target cleavage rate,[2],0.0024 ± 0.0024
UCCUGGUACAGCUUGCAUAGUAUUUAGGUA,pre-steady-state target cleavage rate,[1],0.0562 ± 0.015
same,pre-steady-state target cleavage rate,[2],0.00463 ± 0.0022
UCCUCCUACAGCUUGCAUAGUUUUUUCAAA,pre-steady-state target cleavage rate,[1],0.0513 ± 0.014
same,pre-steady-state target cleavage rate,[2],0.00481 ± 0.0034
UCCUCCUACAGCUUGCAUAGUUAAUAGAAA,pre-steady-state target cleavage rate,[1],0.00946 ± 0.0043
same,pre-steady-state target cleavage rate,[2],0.00366 ± 0.0031
UCCUGGAACAGGUUGCAUAGUAUUUAGAAA,pre-steady-state target cleavage rate,[1],0.163 ± 0.026
same,pre-steady-state target cleavage rate,[2],0.00261 ± 0.0017
UCCUGCUACAGCUUGCAUAGUAAUUAGUAA,pre-steady-state target cleavage rate,[1],0.133 ± 0.025
same,pre-steady-state target cleavage rate,[2],0.00441 ± 0.0018
UCCUGGAACAGCUUGCAUAGUAUUAAGAUA,pre-steady-state target cleavage rate,[1],0.0769 ± 0.019
same,pre-steady-state target cleavage rate,[2],0.00257 ± 0.0022
UCCUGGUACACCUUGCAUAGUAUUUAGAUA,pre-steady-state target cleavage rate,[1],0.0475 ± 0.016
same,pre-steady-state target cleavage rate,[2],0.00278 ± 0.0024
UCCUGGAUGUCCUUGCAUAGUAUUUAGGUA,pre-steady-state target cleavage rate,[1],0.0702 ± 0.017
same,pre-steady-state target cleavage rate,[2],0.00431 ± 0.0026
UCCUCCUACAGCUUGGAUACUAUUUAGUUA,pre-steady-state target cleavage rate,[1],0.0539 ± 0.0095
same,pre-steady-state target cleavage rate,[2],0.0118 ± 0.0031
UCCUGCUACACCUUGCAUAGUAUUUACUUA,pre-steady-state target cleavage rate,[1],0.102 ± 0.034
same,pre-steady-state target cleavage rate,[2],0.00306 ± 0.003
UCCUCCUACAGCUUGCAUAGUUAAUAGUUA,pre-steady-state target cleavage rate,[1],0.0685 ± 0.022
same,pre-steady-state target cleavage rate,[2],0.00703 ± 0.0035
UCCUGGAUGUGCUUGCAUAGUAUUUACGUUA,pre-steady-state target cleavage rate,[1],0.129 ± 0.026
same,pre-steady-state target cleavage rate,[2],0.00702 ± 0.0042
UCCUGCUACAGCUUGCAUAUAUUUAGUUA,pre-steady-state target cleavage rate,[1],0.046 ± 0.011
same,pre-steady-state target cleavage rate,[2],0.00528 ± 0.0031
UCCUGCUACAGCUUGCAUAGUUAAUAGUUA,pre-steady-state target cleavage rate,[1],0.0263 ± 0.0097
same,pre-steady-state target cleavage rate,[2],0.00347 ± 0.0032
UCCUCCUACACCUUGCAUAGUAUUAAGUUA,pre-steady-state target cleavage rate,[1],0.178 ± 0.036
same,pre-steady-state target cleavage rate,[2],0.00451 ± 0.0025
UCCUGGAACAGCUUGCAUAGUAUUAAGUAA,pre-steady-state target cleavage rate,[1],0.0909 ± 0.024
same,pre-steady-state target cleavage rate,[2],0.00572 ± 0.0023
UCCUGGUACAGCUUGCAAAGUAUUUUGUUA,pre-steady-state target cleavage rate,[1],0.0563 ± 0.014
same,pre-steady-state target cleavage rate,[2],0.00296 ± 0.0029
UCCUCCUACAGCUAGCAUAGUAUUUAGAUA,pre-steady-state target cleavage rate,[1],0.144 ± 0.025
same,pre-steady-state target cleavage rate,[2],0.00495 ± 0.0024
UCCUCCUACACCUUGCAUAGUAUUUUGUUA,pre-steady-state target cleavage rate,[1],0.101 ± 0.026
same,pre-steady-state target cleavage rate,[2],0.00451 ± 0.0027
UCCUGCUACAGCUUGCAUAGUUUUUAGUAA,pre-steady-state target cleavage rate,[1],0.0393 ± 0.011
same,pre-steady-state target cleavage rate,[2],0.00424 ± 0.0013
UCCUGCAACAGCUUGCAUAGAAUUUAGUUA,pre-steady-state target cleavage rate,[1],0.0925 ± 0.023
same,pre-steady-state target cleavage rate,[2],0.00434 ± 0.0021
UCCUGGAACAGCUUGCAUAGUAUAAUGUUA,pre-steady-state target cleavage rate,[1],0.0834 ± 0.018
same,pre-steady-state target cleavage rate,[2],0.00416 ± 0.0026
UCCUGCUACAGCUUGCAUAGUAUUAUCUUA,pre-steady-state target cleavage rate,[1],0.16 ± 0.035
same,pre-steady-state target cleavage rate,[2],0.00653 ± 0.0042
UCCUGGAACAGCUUGCAUAGUAUUUCGUUA,pre-steady-state target cleavage rate,[1],0.0829 ± 0.02
same,pre-steady-state target cleavage rate,[2],0.0025 ± 0.0013
UCCUGCUACUGCUUCCAUAGUAUUUAGUUA,pre-steady-state target cleavage rate,[1],0.0453 ± 0.014
same,pre-steady-state target cleavage rate,[2],0.00205 ± 0.0016
UCCUGCUACAGCUUGCAUAGUAUUUCGUUA,pre-steady-state target cleavage rate,[1],0.132 ± 0.033
same,pre-steady-state target cleavage rate,[2],0.00379 ± 0.0018
UCCUGCUACAGCUUGCAUUAGUAUUUAGUUA,pre-steady-state target cleavage rate,[1],0.017 ± 0.007
same,pre-steady-state target cleavage rate,[2],0.00378 ± 0.003
UCCUGCUACAGCUUGCAUAGUAUUAAGUAA,pre-steady-state target cleavage rate,[1],0.172 ± 0.042
same,pre-steady-state target cleavage rate,[2],0.00315 ± 0.0016
UCCUCCUACAGCUUGCAUAGUAAAAACAAA,pre-steady-state target cleavage rate,[1],0.0836 ± 0.022
same,pre-steady-state target cleavage rate,[2],0.00389 ± 0.0036
UCCUGGAUGUCCUUGCAUAGUAUUUAGAUUA,pre-steady-state target cleavage rate,[1],0.101 ± 0.022
same,pre-steady-state target cleavage rate,[2],0.00316 ± 0.003
UCCUGGUACAGCUUGCAUAGUAUUUUCUUA,pre-steady-state target cleavage rate,[1],0.0368 ± 0.016
same,pre-steady-state target cleavage rate,[2],0.00532 ± 0.0034
UCCUCCAUCAGCUUGCAUAGUAUUUAGAAA,pre-steady-state target cleavage rate,[1],0.0615 ± 0.017
same,pre-steady-state target cleavage rate,[2],0.00539 ± 0.0026
UCCUGGAUGUGCUUGCAUAGUAUUGAGUUA,pre-steady-state target cleavage rate,[1],0.0612 ± 0.019
same,pre-steady-state target cleavage rate,[2],0.00273 ± 0.0022
UCCUGGAAGAGCUUGCAUAGUAUUUAGAAA,pre-steady-state target cleavage rate,[1],0.109 ± 0.025
same,pre-steady-state target cleavage rate,[2],0.00533 ± 0.002
UCCUCCUACAGGUUGCAUAGUAUUUAGAUA,pre-steady-state target cleavage rate,[1],0.123 ± 0.017
same,pre-steady-state target cleavage rate,[2],0.00362 ± 0.00095
UCCUCCUACAGCUUGCAUUGUAUUAAGUUA,pre-steady-state target cleavage rate,[1],0.132 ± 0.023
same,pre-steady-state target cleavage rate,[2],0.00681 ± 0.0032
UCCUCCUACACCUUCCAUAGUAUUUAGUUA,pre-steady-state target cleavage rate,[1],0.0308 ± 0.014
same,pre-steady-state target cleavage rate,[2],0.00329 ± 0.0018
UCCUGGAACAGCUUGCAUAGUUAUUAGUUA,pre-steady-state target cleavage rate,[1],0.0369 ± 0.0099
same,pre-steady-state target cleavage rate,[2],0.00251 ± 0.0017
UCCUCCUACAGCUUCCAUAGUAUUUAGUUA,pre-steady-state target cleavage rate,[1],0.0831 ± 0.025
same,pre-steady-state target cleavage rate,[2],0.0042 ± 0.0019
UCCUGCUAGAGCUUGCAUAGUUUUUAGUUA,pre-steady-state target cleavage rate,[1],0.0598 ± 0.012
same,pre-steady-state target cleavage rate,[2],0.00419 ± 0.0013
UCCUCCUACAGCUUGCAUAGUAUUUUGAUA,pre-steady-state target cleavage rate,[1],0.112 ± 0.024
same,pre-steady-state target cleavage rate,[2],0.0044 ± 0.0029
UCCUGGAUGUCCUUGCAUAGUAUUUGAGUUA,pre-steady-state target cleavage rate,[1],0.169 ± 0.043
same,pre-steady-state target cleavage rate,[2],0.00517 ± 0.0037
UCCUCCUACAGCUUGCAUAGUUAAUAGUAA,pre-steady-state target cleavage rate,[1],0.0122 ± 0.0056
same,pre-steady-state target cleavage rate,[2],0.00511 ± 0.003
UCCUGGAUCAGCUUGCAUACUAUUAAGUUA,pre-steady-state target cleavage rate,[1],0.0204 ± 0.0077
same,pre-steady-state target cleavage rate,[2],0.00253 ± 0.0023
UCCUCCUACAGCUUGCAUAGUAUUUAGAUUA,pre-steady-state target cleavage rate,[1],0.122 ± 0.022
same,pre-steady-state target cleavage rate,[2],0.0103 ± 0.0044
UCCUCCUACAGCUUGCAUAGUUUUUACUUA,pre-steady-state target cleavage rate,[1],0.036 ± 0.0086
same,pre-steady-state target cleavage rate,[2],0.00304 ± 0.0026
UCCUCCUACAGCUUGCAUAGUAAUUACUUA,pre-steady-state target cleavage rate,[1],0.0937 ± 0.025
same,pre-steady-state target cleavage rate,[2],0.005 ± 0.0027
UCCUGGAACAGCUUGCAUAGUUUUUAGAAA,pre-steady-state target cleavage rate,[1],0.0191 ± 0.007
same,pre-steady-state target cleavage rate,[2],0.00413 ± 0.0021
UCCUGGAACAGCUUGCAUUGUAUUUAGAAA,pre-steady-state target cleavage rate,[1],0.115 ± 0.028
same,pre-steady-state target cleavage rate,[2],0.00376 ± 0.0021
UCCUCCUACAGCUUGCAUAGUAUAAUGUAA,pre-steady-state target cleavage rate,[1],0.046 ± 0.014
same,pre-steady-state target cleavage rate,[2],0.00413 ± 0.0027
UCCUCCUACAGCUUGCAUAGUAUUUAGAAA,pre-steady-state target cleavage rate,[1],0.18 ± 0.028
same,pre-steady-state target cleavage rate,[2],0.00581 ± 0.0024
